Of roughly 8,800 targets only a part is listed; those with a hit were picked by preference. About 0.5% of all pairs of compound and target were hits.
Tests used:
Assay in all cases: log2 fold change, soluble protein after heating vs DMSO (PISA); higher = thermal stabilisation; K562 lysate, 10 uM; active = over 0.2 and 3.5 SD of the protein, either way, in both replicates (recomputed)
erlotinib = compound: C#Cc1cccc(Nc2ncnc3cc(OCCOC)c(OCCOC)cc23)c1 [erlotinib]
Summary of the method: (§1)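 To prepare the extract, K562 pellets were dounce-homogenised in PBS pH 7.4 with 1 mM MgCl2, giving crude material at 1 mg/mL protein. This was treated with 10 μM compound for 30 min, then heated in aliquots for 3 min over 48°C-58°C before pooling and addition of NP-40 to 0.5% at 4°C. Centrifugation at 21,000xg for 90 min left soluble protein in the supernatant, which TMTpro 16plex LC-MS/MS quantified with equalised channel sums. Results are log-two fold changes in thermal stability compared with solvent controls, from duplicates.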

[1] = compound: C/C(=N\NC(=O)C1=CC(=CC=C1)S(=O)(=O)N2CCOCC2)/C3=C(C=CC(=C3)Cl)O
Summary of the method: as §1

[2] = compound: C1=CC(=CC=C1C2=NC3=C(N2)C=C(C=C3)C(=O)N)OC4=CC=C(C=C4)Cl
Summary of the method: as §1

[3] = compound: C1=CC2=C(C=CC(=C2)/C=C\3/C(=O)NC(=NCC4=CC=CS4)S3)N=C1
Summary of the method: as §1

[4] = compound: C1=CC2=NC=CN=C2C=C1/C=C/3\C(=O)NC(=O)S3
Summary of the method: as §1

[5] = compound: C1=CC=C(C=C1)C2=NC(=C(N2)C3=CC=NC=C3)C4=CC(=C(C=C4)Cl)O
Summary of the method: as §1

[6] = compound: C1=CC=C2C(=C1)C3=NNC4=CC=CC(=C43)C2=O
Summary of the method: as §1

[7] = compound: C1CCN(C1)C(=O)NC2=CC=CC(=C2)NC3=NC=C(C(=N3)NCCC4=CN=CN4)Br
Summary of the method: as §1

[8] = compound: C1CN(CCC1(CC2=CC=C(C=C2)Cl)N)C3=NC=NC4=C3C=CN4
Summary of the method: as §1

IRAK-1-4 Inhibitor I = compound: C1COCCN1CCN2C3=CC=CC=C3N=C2NC(=O)C4=CC(=CC=C4)[N+](=O)[O-] [IRAK-1-4 Inhibitor I]
Summary of the method: as §1

ibrutinib = compound: C=CC(=O)N1CCC[C@@H](n2nc(-c3ccc(Oc4ccccc4)cc3)c3c(N)ncnc32)C1 [ibrutinib]
Summary of the method: as §1

[9] = compound: CC(=O)c1cnc2ccc(-c3cc(Cl)c(O)c(Cl)c3)nc2c1N[C@H]1CC[C@H](CN(C)C)CC1
Summary of the method: as §1

ralimetinib = compound: CC(C)(C)Cn1c(N)nc2ccc(-c3[nH]c(C(C)(C)C)nc3-c3ccc(F)cc3)nc21 [ralimetinib]
Summary of the method: as §1

[10] = compound: CC(C)(O)CC(=O)NCCn1ccc2ncnc(Nc3ccc(Oc4cccc(C(F)(F)F)c4)c(Cl)c3)c21
Summary of the method: as §1

[11] = compound: CC(C)C1=C2N=C(C=C(N2N=C1)NCC3=CC=CC=C3)NCCCCCCN
Summary of the method: as §1

[12] = compound: CC1=C(C(CC(=O)N1)C2=CC=C(C=C2)C(F)(F)F)C(=O)NC3=C(C=C4C(=C3)C=NN4)F
Summary of the method: as §1

[13] = compound: CC1=C(C2=C(C=C1)C(=O)C3=CC=CC=C3N2CCCN)C
Summary of the method: as §1

[14] = compound: CC1=C(C=C(C=C1)NC(=O)C2=CC(=CC=C2)C(C)(C)C#N)NC3=CC4=C(C=C3)N=CN(C4=O)C
Summary of the method: as §1

[15] = compound: CC1=C(C=C(C=C1)NC(=O)C2=CC(=CC=C2)N(C)C)NC(=O)C3=CC=C(C=C3)O
Summary of the method: as §1

[16] = compound: CC1=CC=C(C=C1)SC2=C3C=C(SC3=CN=C2)C(=O)N
Summary of the method: as §1

Measured: log2 fold change

RAE1 (UniProt P78406)
inactive: erlotinib 0.045 | [1] -0.036 | [2] 0.014 | [3] 0.046 | [4] 0.012 | [5] -0.021 | [6] -0.007 | [7] -0.019 | [8] 0.033 | IRAK-1-4 Inhibitor I -0.024 | ibrutinib -0.033 | [9] -0.01 | ralimetinib 0.007 | [10] 0.185 | [11] -0.007 | [12] -0.022 | [13] 0.012 | [14] -0.064 | [15] 0.011 | [16] 0.023

RNF168 (UniProt Q8IYW5)
inactive: erlotinib -0.018 | [1] -0.023 | [2] 0.001 | [3] -0.081 | [4] 0.037 | [5] -0.007 | [6] -0.114 | [8] 0.053 | IRAK-1-4 Inhibitor I 0.008 | ibrutinib 0.155 | [9] 0.144 | ralimetinib 0.004 | [10] -0.041 | [11] -0.034 | [12] -0.071 | [13] 0.031 | [14] 0.026 | [15] -0.04 | [16] 0.011
active: [7] -0.311

RFC5 (UniProt P40937)
inactive: erlotinib 0.02 | [1] 0.024 | [2] -0.025 | [3] 0.036 | [4] -0.012 | [5] 0.029 | [6] -0.074 | [7] 0.004 | [8] 0.023 | IRAK-1-4 Inhibitor I 0.019 | ibrutinib -0.038 | [9] -0.001 | ralimetinib 0.046 | [10] 0.02 | [11] 0.012 | [12] -0.002 | [13] -0.009 | [14] 0.014 | [15] 0.025 | [16] 0.018

RIOK3 (UniProt O14730)
inactive: erlotinib 0.043 | [1] -0.114 | [2] -0.057 | [3] 0.029 | [4] -0.011 | [5] 0.023 | [6] 0.092 | [7] 0.016 | [8] -0.006 | IRAK-1-4 Inhibitor I 0.016 | ibrutinib -0.021 | [9] -0.013 | ralimetinib 0.055 | [10] 0 | [11] 0.054 | [12] -0.011 | [13] -0.023 | [14] 0.001 | [15] 0.011 | [16] -0.093

RDH14 (UniProt Q9HBH5)
Chain of UniProt Q9HBH5 (Q9HBH5 whole entry, looked up): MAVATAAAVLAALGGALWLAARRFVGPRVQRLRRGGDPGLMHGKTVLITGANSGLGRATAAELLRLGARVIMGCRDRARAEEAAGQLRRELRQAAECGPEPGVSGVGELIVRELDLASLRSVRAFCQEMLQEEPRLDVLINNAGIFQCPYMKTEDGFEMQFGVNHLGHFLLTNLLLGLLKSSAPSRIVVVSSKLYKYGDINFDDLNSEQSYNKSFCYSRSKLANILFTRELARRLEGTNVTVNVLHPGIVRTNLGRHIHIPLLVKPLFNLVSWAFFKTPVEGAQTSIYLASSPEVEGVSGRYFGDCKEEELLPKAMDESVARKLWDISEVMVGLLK
inactive: erlotinib -0.019 | [1] 0.021 | [2] -0.056 | [3] -0.049 | [4] 0.037 | [5] 0.021 | [6] 0.024 | [7] 0.036 | [8] -0.057 | IRAK-1-4 Inhibitor I 0.018 | ibrutinib 0.017 | [9] 0.061 | ralimetinib 0.072 | [10] 0.089 | [11] 0.012 | [12] -0.031 | [13] 0.053 | [14] -0.073 | [15] 0.032 | [16] -0.012

SAMHD1 (UniProt Q9Y3Z3)
inactive: erlotinib 0.035 | [1] 0.036 | [2] 0.004 | [3] 0.015 | [4] 0.005 | [5] -0.021 | [6] -0.057 | [7] -0.065 | [8] 0.035 | IRAK-1-4 Inhibitor I 0.013 | ibrutinib -0.009 | [9] -0.022 | ralimetinib 0.056 | [10] -0.004 | [11] -0.002 | [12] 0.003 | [13] -0.017 | [14] 0.006 | [15] 0.067 | [16] -0.003

SEC16A isoform 5 (UniProt O15027)
inactive: erlotinib 0.006 | [1] -0.019 | [2] 0.025 | [3] -0.016 | [4] -0.031 | [5] -0.038 | [6] -0.085 | [7] -0.022 | [8] 0.002 | IRAK-1-4 Inhibitor I -0.005 | ibrutinib 0.035 | [9] -0.021 | ralimetinib -0.013 | [10] 0.015 | [11] 0.01 | [12] 0.019 | [13] 0.004 | [14] -0.121 | [15] 0.011 | [16] -0.031

RBM23 isoform 2 (UniProt Q86U06)
Chain of UniProt Q86U06 (Q86U06 whole entry, looked up): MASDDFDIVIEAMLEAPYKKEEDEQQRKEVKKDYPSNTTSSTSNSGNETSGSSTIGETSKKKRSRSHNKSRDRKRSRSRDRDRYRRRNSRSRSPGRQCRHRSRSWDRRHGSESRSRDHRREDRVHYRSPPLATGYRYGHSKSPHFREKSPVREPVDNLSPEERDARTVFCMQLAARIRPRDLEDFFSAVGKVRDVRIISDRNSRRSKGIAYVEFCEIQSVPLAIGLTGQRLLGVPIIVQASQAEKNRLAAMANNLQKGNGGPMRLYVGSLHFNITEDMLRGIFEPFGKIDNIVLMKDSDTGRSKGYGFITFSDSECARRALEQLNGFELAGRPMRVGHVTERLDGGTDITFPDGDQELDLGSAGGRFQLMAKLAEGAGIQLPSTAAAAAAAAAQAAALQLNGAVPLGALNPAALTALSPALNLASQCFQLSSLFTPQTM
inactive: erlotinib -0.056 | [1] 0.007 | [2] 0.012 | [3] -0.106 | [4] 0.148 | [5] -0.052 | [6] 0.001 | [7] -0.175 | [8] 0.091 | IRAK-1-4 Inhibitor I -0.004 | ibrutinib -0.125 | [9] -0.014 | ralimetinib 0.041 | [10] -0.096 | [11] 0.081 | [12] 0.151 | [13] -0.122 | [14] 0.112 | [15] -0.022 | [16] 0.05

RRAGA (UniProt Q7L523)
Chain of UniProt Q7L523 (Q7L523 whole entry, looked up): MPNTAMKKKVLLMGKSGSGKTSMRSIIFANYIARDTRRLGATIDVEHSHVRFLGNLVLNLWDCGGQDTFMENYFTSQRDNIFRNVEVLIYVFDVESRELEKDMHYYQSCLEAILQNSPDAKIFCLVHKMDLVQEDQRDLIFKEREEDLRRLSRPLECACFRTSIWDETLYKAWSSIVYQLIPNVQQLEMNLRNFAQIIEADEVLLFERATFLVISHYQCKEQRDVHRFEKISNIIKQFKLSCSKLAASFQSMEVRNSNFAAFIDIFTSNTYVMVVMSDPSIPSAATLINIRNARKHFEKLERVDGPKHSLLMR
inactive: erlotinib -0.022 | [1] -0.019 | [2] 0.001 | [3] -0.065 | [4] 0.118 | [5] -0.107 | [6] -0.008 | [7] -0.062 | [8] 0.005 | IRAK-1-4 Inhibitor I 0.026 | ibrutinib -0.114 | [9] 0.008 | ralimetinib -0.112 | [10] -0.524 | [11] 0.006 | [12] 0.005 | [13] -0.089 | [14] 0.079 | [15] 0.343 | [16] -0.113

RNF113A (UniProt O15541)
Chain of UniProt O15541 (O15541 whole entry, looked up): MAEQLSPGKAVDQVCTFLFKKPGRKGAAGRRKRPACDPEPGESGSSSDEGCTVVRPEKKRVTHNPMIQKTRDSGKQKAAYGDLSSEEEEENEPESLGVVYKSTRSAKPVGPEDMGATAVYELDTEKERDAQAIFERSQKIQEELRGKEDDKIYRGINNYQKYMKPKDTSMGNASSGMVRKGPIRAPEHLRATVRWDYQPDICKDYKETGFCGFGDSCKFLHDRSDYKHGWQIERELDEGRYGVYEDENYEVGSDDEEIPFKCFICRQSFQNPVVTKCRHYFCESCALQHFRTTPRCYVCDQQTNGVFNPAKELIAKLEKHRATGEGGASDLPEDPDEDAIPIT
inactive: erlotinib -0.039 | [1] -0.039 | [2] 0.036 | [3] 0.027 | [4] -0.008 | [5] -0.01 | [6] -0.02 | [7] -0.005 | [8] 0.01 | IRAK-1-4 Inhibitor I 0.02 | ibrutinib 0.009 | [9] -0.003 | ralimetinib 0.005 | [10] -0.049 | [11] 0.111 | [12] 0.015 | [13] -0.038 | [14] 0.024 | [15] 0.017 | [16] -0.03

RAB1B (UniProt Q9H0U4)
Chain of UniProt Q9H0U4 (Q9H0U4 whole entry, looked up): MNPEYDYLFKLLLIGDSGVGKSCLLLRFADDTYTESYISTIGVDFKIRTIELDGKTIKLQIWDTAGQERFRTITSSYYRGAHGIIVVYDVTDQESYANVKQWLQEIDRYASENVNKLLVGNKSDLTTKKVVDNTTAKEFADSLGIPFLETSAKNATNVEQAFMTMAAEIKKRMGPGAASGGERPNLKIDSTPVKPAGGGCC
inactive: erlotinib -0.009 | [1] -0.005 | [2] 0.011 | [3] 0.019 | [4] -0.002 | [5] 0.005 | [6] -0.008 | [7] 0.014 | [8] 0.003 | IRAK-1-4 Inhibitor I 0.055 | ibrutinib -0.011 | [9] -0.01 | ralimetinib -0.014 | [10] -0.012 | [11] -0.006 | [12] 0.02 | [13] -0.014 | [14] -0.036 | [15] -0.011 | [16] -0.006

RRM1 (UniProt P23921)
inactive: erlotinib 0.018 | [1] -0.019 | [2] 0.007 | [3] 0.025 | [4] 0.029 | [5] -0.01 | [6] -0.043 | [7] -0.046 | [8] -0.022 | IRAK-1-4 Inhibitor I 0.021 | ibrutinib 0.025 | [9] 0 | ralimetinib 0.005 | [10] -0.01 | [11] 0.022 | [12] 0 | [13] -0.033 | [14] -0.009 | [15] 0.024 | [16] 0.016

RCOR1 (UniProt Q9UKL0)
inactive: erlotinib -0.023 | [1] 0.065 | [2] -0.004 | [3] -0.053 | [4] -0.051 | [5] 0.005 | [6] -0.035 | [7] -0.008 | [8] 0.017 | IRAK-1-4 Inhibitor I 0.003 | ibrutinib 0.016 | [9] -0.001 | ralimetinib 0.023 | [10] -0.028 | [11] 0.264 | [12] 0 | [13] 0.013 | [14] -0.049 | [15] 0.02 | [16] 0.021

RPS9 (UniProt P46781)
inactive: erlotinib -0.034 | [1] 0.022 | [2] -0.03 | [3] -0.054 | [4] -0.016 | [5] -0.011 | [6] 0.011 | [7] 0.025 | [8] -0.018 | IRAK-1-4 Inhibitor I -0.017 | ibrutinib -0.02 | [9] 0.015 | ralimetinib 0.016 | [10] 0.026 | [11] -0.007 | [12] -0.038 | [13] -0.095 | [14] -0.048 | [15] 0.006 | [16] 0.043

RANBP2 (UniProt P49792)
Chain of UniProt P49792 (P49792 whole entry, looked up): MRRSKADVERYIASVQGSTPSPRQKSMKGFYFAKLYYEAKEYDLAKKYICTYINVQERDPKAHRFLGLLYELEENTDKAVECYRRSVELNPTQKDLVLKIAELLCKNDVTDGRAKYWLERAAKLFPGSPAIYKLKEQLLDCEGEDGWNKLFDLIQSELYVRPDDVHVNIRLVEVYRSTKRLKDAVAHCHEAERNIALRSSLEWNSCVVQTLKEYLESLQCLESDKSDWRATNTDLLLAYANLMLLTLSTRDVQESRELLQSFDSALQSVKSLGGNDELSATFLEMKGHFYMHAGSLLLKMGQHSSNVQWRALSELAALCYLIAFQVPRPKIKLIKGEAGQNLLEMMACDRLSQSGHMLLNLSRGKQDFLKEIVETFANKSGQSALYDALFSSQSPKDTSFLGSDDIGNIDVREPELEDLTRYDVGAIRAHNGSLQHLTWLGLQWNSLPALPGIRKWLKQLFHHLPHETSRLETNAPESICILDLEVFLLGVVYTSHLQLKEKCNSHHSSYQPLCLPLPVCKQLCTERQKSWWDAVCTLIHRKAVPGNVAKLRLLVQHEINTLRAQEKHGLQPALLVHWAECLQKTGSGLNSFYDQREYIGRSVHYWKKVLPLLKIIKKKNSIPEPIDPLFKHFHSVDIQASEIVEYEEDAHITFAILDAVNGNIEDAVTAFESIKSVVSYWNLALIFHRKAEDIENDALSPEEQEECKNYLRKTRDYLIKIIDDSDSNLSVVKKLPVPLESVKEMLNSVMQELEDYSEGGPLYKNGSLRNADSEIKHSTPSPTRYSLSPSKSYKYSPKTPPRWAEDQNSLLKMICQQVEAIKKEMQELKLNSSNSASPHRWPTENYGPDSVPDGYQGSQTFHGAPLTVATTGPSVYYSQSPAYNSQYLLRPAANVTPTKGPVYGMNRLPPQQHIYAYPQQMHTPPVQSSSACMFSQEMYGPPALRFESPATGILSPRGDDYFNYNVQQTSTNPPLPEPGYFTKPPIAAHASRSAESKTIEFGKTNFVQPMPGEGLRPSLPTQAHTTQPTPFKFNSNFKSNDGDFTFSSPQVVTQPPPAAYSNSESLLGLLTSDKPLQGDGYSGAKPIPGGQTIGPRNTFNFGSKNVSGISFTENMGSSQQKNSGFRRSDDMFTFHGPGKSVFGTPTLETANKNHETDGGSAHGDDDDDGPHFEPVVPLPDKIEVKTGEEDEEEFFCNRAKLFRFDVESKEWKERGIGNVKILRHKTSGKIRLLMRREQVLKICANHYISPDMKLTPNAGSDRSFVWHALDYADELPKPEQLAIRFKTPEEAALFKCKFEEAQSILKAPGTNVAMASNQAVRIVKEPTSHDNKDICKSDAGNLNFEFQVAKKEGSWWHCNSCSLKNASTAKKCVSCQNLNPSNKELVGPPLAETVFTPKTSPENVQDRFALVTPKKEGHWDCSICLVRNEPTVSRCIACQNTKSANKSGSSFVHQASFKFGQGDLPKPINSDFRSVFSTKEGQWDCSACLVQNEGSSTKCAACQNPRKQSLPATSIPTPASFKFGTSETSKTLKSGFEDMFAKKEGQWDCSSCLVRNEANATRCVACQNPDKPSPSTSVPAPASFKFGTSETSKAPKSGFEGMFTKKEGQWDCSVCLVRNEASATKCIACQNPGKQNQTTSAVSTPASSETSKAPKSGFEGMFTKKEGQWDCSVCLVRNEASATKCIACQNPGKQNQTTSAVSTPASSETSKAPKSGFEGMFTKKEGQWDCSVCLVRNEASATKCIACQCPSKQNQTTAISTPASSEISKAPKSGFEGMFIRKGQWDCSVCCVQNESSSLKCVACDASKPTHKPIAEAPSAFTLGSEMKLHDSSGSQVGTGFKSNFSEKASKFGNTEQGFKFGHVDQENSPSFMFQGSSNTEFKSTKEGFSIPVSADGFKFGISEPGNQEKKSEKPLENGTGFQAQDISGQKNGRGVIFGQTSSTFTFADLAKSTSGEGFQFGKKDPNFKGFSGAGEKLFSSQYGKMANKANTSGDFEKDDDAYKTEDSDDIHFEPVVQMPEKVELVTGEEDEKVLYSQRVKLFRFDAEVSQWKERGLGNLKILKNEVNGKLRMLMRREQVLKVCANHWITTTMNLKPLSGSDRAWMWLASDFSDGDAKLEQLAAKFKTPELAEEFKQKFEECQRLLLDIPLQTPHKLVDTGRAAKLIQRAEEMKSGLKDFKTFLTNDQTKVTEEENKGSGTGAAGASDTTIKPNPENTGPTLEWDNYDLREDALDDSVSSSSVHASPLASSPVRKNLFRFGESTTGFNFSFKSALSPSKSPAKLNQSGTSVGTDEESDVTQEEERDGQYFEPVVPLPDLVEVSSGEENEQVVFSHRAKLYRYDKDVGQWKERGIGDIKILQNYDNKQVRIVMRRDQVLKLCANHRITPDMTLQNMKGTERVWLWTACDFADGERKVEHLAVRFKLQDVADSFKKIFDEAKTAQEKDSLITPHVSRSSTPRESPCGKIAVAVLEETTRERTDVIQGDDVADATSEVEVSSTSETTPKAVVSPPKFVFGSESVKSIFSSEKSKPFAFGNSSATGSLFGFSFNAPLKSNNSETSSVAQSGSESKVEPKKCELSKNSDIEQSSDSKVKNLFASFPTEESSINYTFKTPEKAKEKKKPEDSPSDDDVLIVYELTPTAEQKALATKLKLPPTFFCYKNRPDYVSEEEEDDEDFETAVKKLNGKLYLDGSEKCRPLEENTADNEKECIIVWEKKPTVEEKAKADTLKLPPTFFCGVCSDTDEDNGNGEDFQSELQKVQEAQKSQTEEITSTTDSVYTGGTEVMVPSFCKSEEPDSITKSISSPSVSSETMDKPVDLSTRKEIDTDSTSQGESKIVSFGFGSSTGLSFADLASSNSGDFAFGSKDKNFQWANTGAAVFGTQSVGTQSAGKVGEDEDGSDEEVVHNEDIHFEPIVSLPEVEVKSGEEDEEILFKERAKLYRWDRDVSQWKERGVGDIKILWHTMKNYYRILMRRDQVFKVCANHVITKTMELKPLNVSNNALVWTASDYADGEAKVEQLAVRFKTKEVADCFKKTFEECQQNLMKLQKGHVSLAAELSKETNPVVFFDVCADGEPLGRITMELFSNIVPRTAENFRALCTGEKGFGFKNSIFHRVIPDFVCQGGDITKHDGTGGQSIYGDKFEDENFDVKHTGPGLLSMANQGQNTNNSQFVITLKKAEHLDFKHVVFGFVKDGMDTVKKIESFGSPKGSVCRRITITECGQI
inactive: erlotinib 0.017 | [1] 0.014 | [2] -0.004 | [3] -0.011 | [4] -0.012 | [5] -0.004 | [6] -0.038 | [7] -0.001 | [8] -0.007 | IRAK-1-4 Inhibitor I -0.019 | ibrutinib 0.001 | [9] -0.01 | ralimetinib 0.018 | [10] -0.009 | [11] -0.01 | [12] 0.011 | [13] 0.007 | [14] 0 | [15] 0.018 | [16] -0.001

RAB8B (UniProt Q92930)
Chain of UniProt Q92930 (Q92930 whole entry, looked up): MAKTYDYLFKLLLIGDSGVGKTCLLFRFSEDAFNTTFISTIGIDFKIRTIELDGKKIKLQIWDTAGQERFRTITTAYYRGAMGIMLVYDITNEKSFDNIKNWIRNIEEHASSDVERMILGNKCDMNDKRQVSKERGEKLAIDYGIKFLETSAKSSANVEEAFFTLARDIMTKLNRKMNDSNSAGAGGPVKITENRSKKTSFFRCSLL
inactive: erlotinib 0.013 | [1] -0.042 | [2] 0.049 | [3] 0.113 | [4] 0.004 | [5] 0.034 | [6] 0.125 | [7] 0 | [8] -0.006 | IRAK-1-4 Inhibitor I 0.035 | ibrutinib -0.03 | [9] -0.018 | ralimetinib -0.035 | [10] -0.013 | [11] -0.003 | [12] 0.051 | [13] -0.001 | [14] 0.01 | [15] 0.099 | [16] -0.06
